Results on 8 compounds are retold here after PubChem BioAssay (Tox21).

Several values for one entry are separate records, joined by “and”; a condition that tells them apart may be missing. Equal values may be shown once. Results filed as inconclusive are left out. Some structures have more than one record in an assay (separate samples or runs), and their calls can disagree. Activity calls are given as the source filed them. Unless noted, the call rests on the fitted dose curve.

Assay [1] is described as follows: Nuclear factor erythroid 2-related factor 2/antioxidant responsive element (Nrf2/ARE) small molecule agonists: qHTS cell viability counter screen in human keratinocytes (AID 1919968; active means well fitted curve in the direction sought with a large enough effect in the repeat runs; an effect the other way counts as inactive or inconclusive; further: nearly all actives have a fitted effect of over 55% in size; further: potency means the concentration at half of the fitted maximal effect). Put shortly:
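KeratinoSens cells (HaCaT keratinocytes stably carrying an ARE-luciferase reporter) were seeded at 1,500 cells/well and rested 5 h at 37 C/5% CO2. They were then exposed to compounds in DMSO for 23 h. Viability was read by CellTiter-Fluor fluorescence after 1 h.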
(Quantitative high-throughput screening tests each substance at several concentrations.)

The nature of assay [2]: Nuclear factor erythroid 2-related factor 2/antioxidant responsive element (Nrf2/ARE) small molecule agonists: luciferase reporter gene qHTS assay in human keratinocytes (AID 1919969). Further: nearly all actives have a fitted effect of over 35% in size. Further: potency means the concentration at half of the fitted maximal effect. In general terms: A reporter such as luciferase makes a cellular process visible.
Assay [3] concerns the target Gonadotropin-releasing hormone receptor (Homo sapiens) (UniProt P30968). Nature of the assay: Human gonadotropin-releasing hormone receptor (GnRHR) small molecule agonists, calcium flux assay in GnRHR-HEK293 cells (AID 1920063). Further: nearly all actives have a fitted effect of over 35% in size. The gist of the method:
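HEK293 cells stably expressing human GnRHR were plated 18 h at 37 °C, loaded with calcium dye 1 h at 37 °C, then given compound in agonist mode; fluorescence (Ex/Em 480/540) read kinetically for 3 min at 1 s intervals.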
(In general: Calcium assays in cells follow changes in intracellular calcium, usually with a dye or a luminescent sensor.)

The target of assay [4] is KiSS-1 receptor (Homo sapiens) (UniProt Q969F8). In words: Human kisspeptin (KISS1R) small molecule agonists, calcium flux assay in KISS1R-HEK293 cells (AID 1920064; active means well fitted curve in the direction sought with a large enough effect in the repeat runs; an effect the other way counts as inactive or inconclusive). Put shortly:
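HEK293 cells stably expressing human KISS1R were plated 18 h at 37 °C, loaded with calcium dye for 1 h at 37 °C, then given compound by pin tool. Fluorescence (Ex/Em 480/540) was read kinetically for 3 min.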

Assay [5] can be described thus: G protein-coupled receptor (GPCR) small molecule agonists, calcium flux assay: HEK293 wild type cell line counter screen (AID 1920065). The gist of the method:
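Cells were plated and cultured 18 h at 37 C/5% CO2, then loaded with calcium dye for 1 h at 37 C. Compounds in DMSO were pin-transferred in agonist mode, and fluorescence (Ex/Em 480/540) was read kinetically for 3 min at 1 s intervals.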

Assay [6] in a line: p53 small molecule agonists, cell-based qHTS assay with human liver microsomes (AID 1963577). Put shortly: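 Compounds act here after metabolic activation: human liver microsomes and NADPH, both at 0.5 mg/mL final, were co-added to p53RE-bla cells. Incubation ran 16 h at 37 C, followed by LiveBLAzer detection.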
Assay [7] in a line: p53 small molecule agonists, cell-based qHTS assay with rat liver microsomes (AID 1963578). Put shortly: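 Read-out is beta-lactamase reporter fluorescence (LiveBLAzer, 2 h, room temperature, dark) in p53RE-bla cells treated 16 h at 37 C with compound, rat liver microsomes and NADPH, both 0.5 mg/mL final.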
The nature of assay [8]: p53 small molecule agonists, cell-based qHTS assay with human liver microsomes: qHTS cell viability counter screen (AID 1963579). Further: nearly all actives have a fitted effect of over 45% in size. Further: potency means the concentration at half of the fitted maximal effect. Put shortly:
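Cells carrying the p53 response-element beta-lactamase reporter are treated for 16 h at 37 C with test compounds in the presence of human liver microsomes and NADPH (both 0.5 mg/mL final); ATP-based CellTiter-Glo luminescence then reports viability.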

The nature of assay [9]: p53 small molecule agonists, cell-based qHTS assay with rat liver microsomes: qHTS cell viability counter screen (AID 1963580). Further: nearly all actives have a fitted effect of over 45% in size. Further: potency means the concentration at half of the fitted maximal effect. Put shortly:
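p53RE-bla HCT-116 cells were exposed 16 h at 37 C to compounds with rat liver microsomes (0.5 mg/mL) and NADPH (0.5 mg/mL). Viability was measured in the same wells as ATP content by CellTiter-Glo luminescence.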

Assay [10] is described as follows: p53 small molecule agonists, cell-based qHTS assay: qHTS cell viability counter screen (AID 1963581). Further: nearly all actives have a fitted effect of over 45% in size. Further: potency means the concentration at half of the fitted maximal effect. The gist of the method: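 p53RE-bla HCT-116 cells were exposed to compounds for 16 h at 37 C; after the beta-lactamase FRET read in the same wells, CellTiter-Glo was added and luminescence (intracellular ATP) read after 30 min at room temperature.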
Assay [11] concerns the target 5-hydroxytryptamine receptor 2A (Homo sapiens) (UniProt P28223). Nature of the assay: 5-hydroxytryptamine receptor 2A (HTR2A) small molecule antagonists, cell-based qHTS assay (AID 1963586). Further: nearly all actives have a fitted effect of over 45% in size. Further: potency means the concentration at half of the fitted maximal effect. Put shortly:
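Antagonist-mode intracellular calcium assay: DOI (4 nM) added after 5 min compound pre-incubation at room temperature to dye-loaded HTR2A-CHO cells. Fluorescence followed for 3 min, sampled every second.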

Assay [12] shares this target. Nature of the assay: 5-hydroxytryptamine receptor 2A (HTR2A) small molecule agonists, cell-based qHTS assay (AID 1963587). Further: nearly all actives have a fitted effect of over 30% in size. Further: potency means the concentration at half of the fitted maximal effect. The gist of the method: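 CHO cells stably expressing human HTR2A, plated 18 h, loaded with calcium dye 1 h at 37 C. Agonist mode: compounds added and intracellular calcium fluorescence recorded kinetically for 2 min at 1 sec intervals.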
Assay [13] concerns the target Muscarinic acetylcholine receptor M1 (Homo sapiens) (UniProt P11229). In words: Cholinergic receptor muscarinic 1 (CHRM1) small molecule antagonists, cell-based qHTS assay (AID 1963588). Further: nearly all actives have a fitted effect of over 40% in size. Further: potency means the concentration at half of the fitted maximal effect. The gist of the method:
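CHRM1-CHO calcium-flux assay, antagonist mode. Cells were seeded 18 h, dye-loaded 1 h at 37 C and given compound for 5 min at RT, then acetylcholine was added at 50nM. FDSS fluorescence was read 3 min; 15 concentrations, three runs.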

Assay [14] can be described thus: cAMP Responsive Elements (CRE) small molecule agonists, cell-based qHTS assay (AID 1963590). Put shortly:
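CRE-bla HEK 293T cells in DMEM with 10% dialyzed FBS, NEAA, pyruvate and 25 mM HEPES were plated 18 h at 37 C/5% CO2, then exposed to compounds in DMSO for 3 h before LiveBLAzer B/G FRET substrate addition.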

The nature of assay [15]: cAMP Responsive Elements (CRE) small molecule antagonists, cell-based qHTS assay (AID 1963591; active means well fitted inhibition curve with a large enough effect in the signal ratio in the repeat runs, not every such curve was filed as active; the % refers to the signal ratio; further: potency means the concentration at half of the fitted maximal effect). The gist of the method: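 CRE-bla HEK293T cells were plated 18 h at 37 °C/5% CO2, pinned with compound in DMSO, then stimulated with NKH477 at 0.25 uM final for 3 h. LiveBLAzer B/G FRET substrate was added and plates incubated 2 h at room temperature.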
Assay [16] concerns the target Beta-2 adrenergic receptor (Homo sapiens) (UniProt P07550). Nature of the assay: Adrenergic beta2 receptor (ADRB2) small molecule antagonists, cell-based qHTS assay (AID 1963592). Further: series mostly up to about 92 µM; nearly all actives have a fitted effect of over 50% in size. Put shortly: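 Cells (CHO, stable ADRB2 overexpression) incubated 18-20hr at 37C; compounds added from DMSO; agonist mix (1nM isoproterenol, 100uM IBMX, 25uM Ro-20-1724) added; 0.5hr RT; d2-cAMP and anti-cAMP-cryptate added; 1hr RT; 665/615 nm read.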

The target is the same in assay [17]. In words: Adrenergic beta2 receptor (ADRB2) small molecule agonists, cell-based qHTS assay (AID 1963593).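 Further: CHO cells stably overexpressing human ADRB2.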 Put shortly: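 CHO cells stably over-expressing ADRB2 were plated overnight at 37C, then dosed with compounds plus a stimulation mix containing 100uM IBMX and 25uM Ro-20-1724 for 0.5hr at room temperature. cAMP was measured by HTRF competition, 1hr.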
In assay [18] the target is D(2) dopamine receptor (Homo sapiens) (UniProt P14416). In words: Dopamine D2 receptor (DRD2) small molecule agonists, cell-based qHTS assay (AID 1963594). Further: nearly all actives have a fitted effect of over 35% in size. Put shortly: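 HEK293 cells stably expressing human DRD2, pre-treated with PDE inhibitor Ro20-1724 (0.1 mM final) and compound 10 min at room temperature, then stimulated with NKH477 (200nM […]) for 30 min. cAMP read by HTRF (665/620 nm).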
D(2) dopamine receptor (Homo sapiens), sequence (P14416 whole entry, looked up): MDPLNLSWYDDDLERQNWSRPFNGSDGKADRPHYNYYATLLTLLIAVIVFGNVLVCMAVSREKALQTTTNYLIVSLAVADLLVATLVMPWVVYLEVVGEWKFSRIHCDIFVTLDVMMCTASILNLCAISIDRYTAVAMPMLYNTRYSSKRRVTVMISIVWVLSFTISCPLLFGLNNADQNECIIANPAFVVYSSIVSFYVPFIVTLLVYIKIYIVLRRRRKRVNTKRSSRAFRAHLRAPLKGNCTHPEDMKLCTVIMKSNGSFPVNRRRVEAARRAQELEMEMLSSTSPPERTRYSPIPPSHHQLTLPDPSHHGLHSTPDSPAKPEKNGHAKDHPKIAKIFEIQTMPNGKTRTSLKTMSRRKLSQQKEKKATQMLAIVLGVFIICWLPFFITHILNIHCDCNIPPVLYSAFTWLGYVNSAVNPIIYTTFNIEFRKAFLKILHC

Assay [19] in a line: p53 small molecule agonists, cell-based qHTS assay (AID 1963582; active means well fitted activation curve with a large enough effect in the signal ratio in the repeat runs, not every such curve was filed as active; the % refers to the signal ratio). Put shortly: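 p53RE-bla beta-lactamase reporter cells rested 5 h at 37 C/5% CO2, then received compounds in DMSO by pin transfer and were incubated 16 h at 37 C. LiveBLAzer B/G FRET substrate was loaded for 2 h at room temperature before fluorescence reading.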
The target of assay [20] is D(2) dopamine receptor (Homo sapiens) (UniProt P14416). In words: Dopamine D2 receptor (DRD2) small molecule antagonists, cell-based qHTS assay (AID 1963595; active means well fitted inhibition curve with a large enough effect in the signal ratio in the repeat runs, with a control signal flat; the % refers to the signal ratio; further: potency means the concentration at half of the fitted maximal effect). Put shortly: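 HTRF cAMP read-out at 665 and 620 nm emission (340 nm excitation). Antagonist mode: compounds were tested against 12 nM quinpirole in DRD2-HEK293 cells, with 200 nM NKH477 raising cAMP and 0.1 mM Ro20-1724 blocking its breakdown.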

Beta-2 adrenergic receptor (Homo sapiens), sequence (P07550 whole entry, looked up): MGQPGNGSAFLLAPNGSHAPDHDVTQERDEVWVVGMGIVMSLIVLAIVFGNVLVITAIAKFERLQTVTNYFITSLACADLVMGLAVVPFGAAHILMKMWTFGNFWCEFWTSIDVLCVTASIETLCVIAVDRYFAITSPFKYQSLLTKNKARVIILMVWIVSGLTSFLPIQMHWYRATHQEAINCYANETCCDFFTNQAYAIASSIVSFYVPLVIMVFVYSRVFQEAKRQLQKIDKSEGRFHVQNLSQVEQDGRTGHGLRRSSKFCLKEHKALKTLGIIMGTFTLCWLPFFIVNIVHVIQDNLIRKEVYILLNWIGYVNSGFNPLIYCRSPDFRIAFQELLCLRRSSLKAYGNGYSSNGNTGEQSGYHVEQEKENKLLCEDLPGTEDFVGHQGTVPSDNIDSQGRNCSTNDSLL
KiSS-1 receptor (Homo sapiens), sequence (Q969F8 whole entry, looked up): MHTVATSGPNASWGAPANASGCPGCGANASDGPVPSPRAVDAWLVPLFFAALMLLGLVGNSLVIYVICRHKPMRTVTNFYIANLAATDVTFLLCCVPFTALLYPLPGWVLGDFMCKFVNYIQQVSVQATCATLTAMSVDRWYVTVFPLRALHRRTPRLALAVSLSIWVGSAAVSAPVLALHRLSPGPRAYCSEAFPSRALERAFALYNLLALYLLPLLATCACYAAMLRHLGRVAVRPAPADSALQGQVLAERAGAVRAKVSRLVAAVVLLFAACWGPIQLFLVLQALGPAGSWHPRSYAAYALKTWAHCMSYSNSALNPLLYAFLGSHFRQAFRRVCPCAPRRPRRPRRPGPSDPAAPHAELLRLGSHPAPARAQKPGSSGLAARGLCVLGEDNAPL
5-hydroxytryptamine receptor 2A (Homo sapiens), sequence (P28223 whole entry, looked up): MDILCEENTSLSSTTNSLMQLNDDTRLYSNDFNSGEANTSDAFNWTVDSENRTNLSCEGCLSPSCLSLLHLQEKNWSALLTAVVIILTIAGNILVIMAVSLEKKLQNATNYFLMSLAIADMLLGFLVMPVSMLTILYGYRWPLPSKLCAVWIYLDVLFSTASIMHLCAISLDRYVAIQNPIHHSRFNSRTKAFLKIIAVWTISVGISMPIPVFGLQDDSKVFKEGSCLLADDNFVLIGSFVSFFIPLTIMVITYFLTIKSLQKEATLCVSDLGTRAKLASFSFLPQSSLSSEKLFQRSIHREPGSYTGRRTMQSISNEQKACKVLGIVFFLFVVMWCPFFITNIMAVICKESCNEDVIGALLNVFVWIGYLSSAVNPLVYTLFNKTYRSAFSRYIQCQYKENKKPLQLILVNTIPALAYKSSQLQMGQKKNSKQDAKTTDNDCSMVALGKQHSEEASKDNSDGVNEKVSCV
Gonadotropin-releasing hormone receptor (Homo sapiens), sequence (P30968 whole entry, looked up): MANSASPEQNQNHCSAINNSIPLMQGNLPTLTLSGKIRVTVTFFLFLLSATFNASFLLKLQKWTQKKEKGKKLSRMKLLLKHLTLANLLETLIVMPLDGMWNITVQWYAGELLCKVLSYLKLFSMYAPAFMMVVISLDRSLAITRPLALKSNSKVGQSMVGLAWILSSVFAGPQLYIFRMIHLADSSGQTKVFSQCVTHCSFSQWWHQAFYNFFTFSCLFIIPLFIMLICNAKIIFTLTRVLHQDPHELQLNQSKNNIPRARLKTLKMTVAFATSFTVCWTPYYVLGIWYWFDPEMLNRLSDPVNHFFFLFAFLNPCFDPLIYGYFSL
Muscarinic acetylcholine receptor M1 (Homo sapiens), sequence (P11229 whole entry, looked up): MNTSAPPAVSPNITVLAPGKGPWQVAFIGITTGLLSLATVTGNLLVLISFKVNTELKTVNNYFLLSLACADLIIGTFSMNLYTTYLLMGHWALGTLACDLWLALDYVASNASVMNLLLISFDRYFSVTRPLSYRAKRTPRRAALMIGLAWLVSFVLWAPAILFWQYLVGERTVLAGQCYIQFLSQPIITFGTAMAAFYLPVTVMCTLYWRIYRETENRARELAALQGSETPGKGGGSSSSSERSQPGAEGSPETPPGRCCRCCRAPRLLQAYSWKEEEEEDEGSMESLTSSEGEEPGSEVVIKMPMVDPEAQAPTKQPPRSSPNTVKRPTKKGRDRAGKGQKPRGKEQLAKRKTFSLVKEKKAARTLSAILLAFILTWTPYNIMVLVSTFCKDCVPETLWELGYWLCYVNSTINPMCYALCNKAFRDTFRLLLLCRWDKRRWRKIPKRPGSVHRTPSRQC

Turning to `CCCCCCCCCCCCOC(=O)c1cc(O)c(O)c(O)c1`, the Potency is 30.5 µM (active) and 27.3 µM (active) in assay [1]; 45.8 µM (active) in assay [8]; 40.6 µM (active) in [9]; 40.6 µM (active) and 40.8 µM (active) in assay [10]; 10.9 µM (active) and inactive in [12]; 21.6 µM (active) and 45.2 µM (active) in [15]. In addition, the Potency result in [2], in assay [3], in [4], in assay [5], in [6] and in [7] was “inactive” each time. The Potency entry in assay [11], in assay [13], in assay [14], in assay [16], in [17] and in assay [18] was “inactive” throughout.

Consider `Cc1c(OCC(F)(F)F)ccnc1CS(=O)c1nc2ccccc2[nH]1` (stereo unspecified), for which the Potency entry in assay [1], in assay [3], in assay [4], in [5], in assay [6] and in assay [7] was “inactive” in each case. Also, the Potency result in assay [8], in assay [9], in [10], in assay [19], in [14] and in assay [15] was “inactive” in each case. The Potency result in [16], in assay [17], in assay [18] and in [20] was “inactive” throughout. In addition, the Potency in assay [2] is 24.3 µM (active) and 33.5 µM (active).

In the case of `CCN(CC)CCOC(=O)c1ccc(N)cc1`, the Potency entry in [1], in [2], in [3], in assay [4], in [5] and in assay [6] was “inactive” in each case. Besides, the Potency result in [7], in assay [8], in assay [9], in assay [10], in [19] and in [14] was “inactive” each time. Further, the Potency entry in assay [15], in assay [16], in assay [18] and in [20] was “inactive” in each case.

Take `CCCCCCCCCCCCCCCC[N+](C)(C)Cc1ccccc1`: the Potency in assay [1] was 28.2 µM (active) and 24.8 µM (active) and 26.6 µM (active); in [8], 53 µM (active) and 33 µM (active) and inactive; in [9], 41.5 µM (active) and inactive; in [10] it was 37 µM (active); in assay [11], “inactive and 11.6 µM (active)”; in assay [12], 49.8 µM (active). The Potency in assay [13] is 410 nM (active); in [20], 55.5 µM (active). Further, the Potency result in [2], in [3], in assay [4], in assay [5], in [6] and in assay [7] was “inactive” in each case. In addition, the Potency entry in assay [16], in assay [17] and in assay [18] was “inactive” throughout.

Consider `CCCCCCCCCCC=CC1CC(=O)OC1=O` (stereo unspecified), for which the Potency result in [1], in [2], in assay [3], in assay [4], in assay [5] and in assay [6] was “inactive” each time. The Potency entry in [7], in assay [8], in assay [9], in assay [10], in assay [11] and in assay [12] was “inactive” each time. For the same compound, the Potency result in assay [13], in assay [14], in assay [15], in [16], in assay [18] and in assay [20] was “inactive” in each case.

As to `CCOC(=O)C(C)(C)Oc1ccc(Cl)cc1`, the Potency entry in [1], in assay [2], in assay [3], in assay [4], in assay [5] and in [6] was “inactive” in each case. Further, the Potency entry in [7], in assay [8], in assay [9], in assay [10], in assay [19] and in [14] was “inactive” throughout. The Potency result in assay [15], in [16], in assay [18] and in assay [20] was “inactive” throughout.

For the compound `C#C[C@]1(O)CC[C@H]2[C@@H]3CCc4cc(OC)ccc4[C@H]3CC[C@@]21C`, the Potency result in assay [1], in [3], in [4], in assay [5], in assay [6] and in [7] was “inactive” throughout. Further, the Potency result in assay [8], in assay [9], in [10], in assay [19], in [14] and in assay [15] was “inactive” in each case. Moreover, the Potency result in assay [16], in assay [18] and in [20] was “inactive” each time. In [2], the Potency is 54.5 µM (active) and 26.6 µM (active).

Take `CC1(C)CC(N)CC(C)(CN)C1` (stereo unspecified): the Potency result in assay [1], in [2], in assay [3], in [4], in [5] and in [6] was “inactive” each time. Besides, the Potency entry in assay [7], in [8], in assay [9], in assay [10], in assay [11] and in [12] was “inactive” each time. In addition, the Potency result in assay [13], in assay [14], in assay [15], in assay [16], in [18] and in assay [20] was “inactive” in each case.
